Values without a mark were called inactive.

UniProt Q15149, sequence (Q15149 whole entry): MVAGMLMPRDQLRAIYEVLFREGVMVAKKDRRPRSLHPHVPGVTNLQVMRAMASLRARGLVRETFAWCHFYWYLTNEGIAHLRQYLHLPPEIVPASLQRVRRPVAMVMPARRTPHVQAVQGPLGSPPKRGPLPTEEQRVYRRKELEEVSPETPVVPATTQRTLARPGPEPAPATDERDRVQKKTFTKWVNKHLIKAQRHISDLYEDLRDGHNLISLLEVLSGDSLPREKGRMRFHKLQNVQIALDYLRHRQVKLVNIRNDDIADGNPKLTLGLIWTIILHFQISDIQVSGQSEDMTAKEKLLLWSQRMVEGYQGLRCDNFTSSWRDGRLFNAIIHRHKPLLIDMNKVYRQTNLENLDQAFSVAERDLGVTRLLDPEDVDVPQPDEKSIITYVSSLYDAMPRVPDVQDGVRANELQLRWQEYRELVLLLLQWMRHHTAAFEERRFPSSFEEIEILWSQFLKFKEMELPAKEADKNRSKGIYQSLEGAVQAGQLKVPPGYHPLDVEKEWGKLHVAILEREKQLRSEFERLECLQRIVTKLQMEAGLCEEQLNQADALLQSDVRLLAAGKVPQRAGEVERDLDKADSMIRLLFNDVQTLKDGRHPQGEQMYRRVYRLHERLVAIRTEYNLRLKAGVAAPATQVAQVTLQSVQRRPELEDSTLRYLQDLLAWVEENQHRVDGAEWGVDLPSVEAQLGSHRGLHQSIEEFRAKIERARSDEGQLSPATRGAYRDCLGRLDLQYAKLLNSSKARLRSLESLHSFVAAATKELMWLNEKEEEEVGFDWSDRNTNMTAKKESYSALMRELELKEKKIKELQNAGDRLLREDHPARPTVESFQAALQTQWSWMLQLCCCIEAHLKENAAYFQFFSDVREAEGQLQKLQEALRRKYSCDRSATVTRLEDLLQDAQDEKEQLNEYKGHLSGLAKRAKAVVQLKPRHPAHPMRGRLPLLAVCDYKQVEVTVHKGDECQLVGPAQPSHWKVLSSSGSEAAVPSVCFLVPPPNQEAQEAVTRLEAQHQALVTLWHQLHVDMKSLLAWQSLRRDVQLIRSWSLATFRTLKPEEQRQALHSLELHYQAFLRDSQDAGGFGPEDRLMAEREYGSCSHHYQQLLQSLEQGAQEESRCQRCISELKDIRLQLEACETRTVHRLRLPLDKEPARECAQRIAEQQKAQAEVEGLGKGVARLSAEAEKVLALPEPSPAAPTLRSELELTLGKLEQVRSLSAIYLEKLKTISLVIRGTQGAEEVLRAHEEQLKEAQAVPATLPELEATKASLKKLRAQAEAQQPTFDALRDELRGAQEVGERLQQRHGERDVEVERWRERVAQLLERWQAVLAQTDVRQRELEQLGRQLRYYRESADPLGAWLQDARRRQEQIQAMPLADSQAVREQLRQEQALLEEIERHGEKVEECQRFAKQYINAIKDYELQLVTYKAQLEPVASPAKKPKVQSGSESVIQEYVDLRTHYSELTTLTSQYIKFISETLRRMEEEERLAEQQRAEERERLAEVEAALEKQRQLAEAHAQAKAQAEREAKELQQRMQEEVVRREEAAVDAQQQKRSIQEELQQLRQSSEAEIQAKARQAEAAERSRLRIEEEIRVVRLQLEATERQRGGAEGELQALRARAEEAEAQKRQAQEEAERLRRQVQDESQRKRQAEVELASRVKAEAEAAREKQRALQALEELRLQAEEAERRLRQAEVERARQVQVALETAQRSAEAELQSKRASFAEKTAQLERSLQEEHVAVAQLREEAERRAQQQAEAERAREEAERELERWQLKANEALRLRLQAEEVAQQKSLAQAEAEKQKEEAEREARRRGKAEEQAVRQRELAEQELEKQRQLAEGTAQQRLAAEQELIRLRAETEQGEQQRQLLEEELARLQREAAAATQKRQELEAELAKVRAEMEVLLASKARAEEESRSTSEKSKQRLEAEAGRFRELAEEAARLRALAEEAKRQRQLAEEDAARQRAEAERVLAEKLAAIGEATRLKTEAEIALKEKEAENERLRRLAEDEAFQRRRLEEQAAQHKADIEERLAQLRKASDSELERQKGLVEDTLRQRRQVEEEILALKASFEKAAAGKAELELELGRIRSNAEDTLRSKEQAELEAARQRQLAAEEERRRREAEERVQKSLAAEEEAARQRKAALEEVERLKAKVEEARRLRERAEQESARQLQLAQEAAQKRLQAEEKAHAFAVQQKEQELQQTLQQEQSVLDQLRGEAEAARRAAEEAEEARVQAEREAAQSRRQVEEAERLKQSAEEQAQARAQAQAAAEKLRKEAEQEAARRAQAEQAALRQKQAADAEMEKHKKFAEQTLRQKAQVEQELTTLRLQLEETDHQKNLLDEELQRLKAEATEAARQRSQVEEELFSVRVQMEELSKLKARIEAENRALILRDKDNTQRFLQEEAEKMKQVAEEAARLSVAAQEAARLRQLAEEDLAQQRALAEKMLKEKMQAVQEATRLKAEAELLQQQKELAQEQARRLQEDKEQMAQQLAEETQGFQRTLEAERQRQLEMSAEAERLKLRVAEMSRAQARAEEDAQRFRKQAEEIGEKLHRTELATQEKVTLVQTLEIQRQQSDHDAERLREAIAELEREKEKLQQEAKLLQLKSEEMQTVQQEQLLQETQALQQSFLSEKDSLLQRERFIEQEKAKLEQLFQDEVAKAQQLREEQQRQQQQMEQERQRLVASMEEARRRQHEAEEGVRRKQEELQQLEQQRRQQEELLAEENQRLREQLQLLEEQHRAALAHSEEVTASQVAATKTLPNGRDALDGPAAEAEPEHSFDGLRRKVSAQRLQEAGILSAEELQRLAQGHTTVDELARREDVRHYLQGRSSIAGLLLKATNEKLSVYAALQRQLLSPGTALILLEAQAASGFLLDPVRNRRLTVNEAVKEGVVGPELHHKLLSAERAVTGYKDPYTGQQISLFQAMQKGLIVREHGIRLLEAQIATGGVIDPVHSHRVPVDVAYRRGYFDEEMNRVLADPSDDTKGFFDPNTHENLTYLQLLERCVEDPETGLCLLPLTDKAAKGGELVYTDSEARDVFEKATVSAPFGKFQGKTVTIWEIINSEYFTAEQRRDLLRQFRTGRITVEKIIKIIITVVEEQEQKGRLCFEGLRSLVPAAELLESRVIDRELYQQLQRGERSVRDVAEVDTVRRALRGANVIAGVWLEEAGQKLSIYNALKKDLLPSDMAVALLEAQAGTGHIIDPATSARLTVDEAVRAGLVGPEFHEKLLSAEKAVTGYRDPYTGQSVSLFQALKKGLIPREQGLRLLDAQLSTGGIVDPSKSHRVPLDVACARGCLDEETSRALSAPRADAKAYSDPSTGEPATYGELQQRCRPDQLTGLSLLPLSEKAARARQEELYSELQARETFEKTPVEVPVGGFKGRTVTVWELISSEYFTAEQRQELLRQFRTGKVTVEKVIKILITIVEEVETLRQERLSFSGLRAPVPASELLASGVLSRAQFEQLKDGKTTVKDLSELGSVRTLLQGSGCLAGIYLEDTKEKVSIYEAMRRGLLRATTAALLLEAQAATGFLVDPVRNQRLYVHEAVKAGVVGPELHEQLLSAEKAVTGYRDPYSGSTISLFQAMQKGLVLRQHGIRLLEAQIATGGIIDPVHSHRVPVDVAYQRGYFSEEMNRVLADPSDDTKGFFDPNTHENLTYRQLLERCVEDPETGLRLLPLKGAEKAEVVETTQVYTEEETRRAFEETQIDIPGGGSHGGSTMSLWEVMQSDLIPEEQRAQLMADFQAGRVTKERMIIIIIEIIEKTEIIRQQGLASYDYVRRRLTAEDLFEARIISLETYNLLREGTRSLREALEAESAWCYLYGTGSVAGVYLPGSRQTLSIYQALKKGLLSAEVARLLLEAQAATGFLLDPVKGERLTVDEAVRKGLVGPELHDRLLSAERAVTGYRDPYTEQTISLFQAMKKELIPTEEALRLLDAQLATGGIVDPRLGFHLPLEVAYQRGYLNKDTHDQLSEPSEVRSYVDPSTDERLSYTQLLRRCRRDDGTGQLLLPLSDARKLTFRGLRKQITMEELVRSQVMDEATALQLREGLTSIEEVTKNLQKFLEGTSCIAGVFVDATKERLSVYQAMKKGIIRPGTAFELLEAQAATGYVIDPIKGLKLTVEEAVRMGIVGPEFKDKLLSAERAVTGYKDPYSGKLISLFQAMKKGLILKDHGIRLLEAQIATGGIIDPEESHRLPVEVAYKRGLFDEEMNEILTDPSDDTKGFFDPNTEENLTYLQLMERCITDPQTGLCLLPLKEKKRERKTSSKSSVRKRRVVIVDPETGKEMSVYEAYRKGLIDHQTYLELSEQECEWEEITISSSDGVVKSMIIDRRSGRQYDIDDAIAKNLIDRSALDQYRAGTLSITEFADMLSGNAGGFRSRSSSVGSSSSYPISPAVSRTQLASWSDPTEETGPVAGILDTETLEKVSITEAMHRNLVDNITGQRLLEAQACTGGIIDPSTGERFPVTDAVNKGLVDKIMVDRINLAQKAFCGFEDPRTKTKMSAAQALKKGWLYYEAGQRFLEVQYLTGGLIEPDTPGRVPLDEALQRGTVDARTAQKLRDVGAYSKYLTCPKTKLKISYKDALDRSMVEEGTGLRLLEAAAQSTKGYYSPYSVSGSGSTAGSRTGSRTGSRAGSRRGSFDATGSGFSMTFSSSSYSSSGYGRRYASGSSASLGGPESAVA
UniProt Q99623, sequence (Q99623 whole entry): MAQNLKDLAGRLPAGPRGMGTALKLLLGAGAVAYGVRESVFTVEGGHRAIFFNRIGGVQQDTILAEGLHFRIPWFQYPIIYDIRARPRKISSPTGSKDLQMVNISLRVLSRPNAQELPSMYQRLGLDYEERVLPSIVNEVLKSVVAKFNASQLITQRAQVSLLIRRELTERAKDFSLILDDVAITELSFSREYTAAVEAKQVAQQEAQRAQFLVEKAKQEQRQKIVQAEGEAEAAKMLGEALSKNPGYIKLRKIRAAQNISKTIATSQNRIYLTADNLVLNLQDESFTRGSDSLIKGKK
UniProt P0C0S5, sequence (P0C0S5 whole entry): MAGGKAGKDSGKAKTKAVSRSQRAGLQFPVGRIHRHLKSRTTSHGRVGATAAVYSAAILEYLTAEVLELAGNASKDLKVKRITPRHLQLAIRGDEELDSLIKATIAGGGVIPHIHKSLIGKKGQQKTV

Compound in the assay: C#CCNC(=O)CCSSCCC(=O)NCCc1ccc(C=O)c(C=O)c1
The assay can be described thus: lysine labeling ratio R10:1 (500 µM / 50 µM probe), SILAC-ABPP in living cells; higher = lower intrinsic lysine reactivity toward the probe, active = 2 or less. As to conditions: HeLa; probe concentrations 500 vs 50 µM. In short, it runs like this:
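With forward and reverse label swaps, light and heavy SILAC HeLa cells, alive and in PBS at room temperature, were exposed to either 500 µM or 50 µM of an alkyne-tagged lysine probe bearing a disulfide link. After mixing, lysates were clicked to biotin-azide, cut with trypsin, pulled down on neutravidin, freed with DTT, alkylated and analysed on a TIMS-TOF Pro by LC-MS/MS. The per-lysine value R is the median over forward and reverse replicates of the filtered median high-probe/low-probe MS1 peptide ratio. It is capped at 20.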
In the case of UniProt O95980 (lysine site: K230), the “lysine labeling ratio R10:1” value is 1.91 (active).

Regarding “SPTAN1 (lysine site: K441) (UniProt Q13813)”, the “lysine labeling ratio R10:1” value is 2.17.

“MCAM (lysine site: K551) (UniProt P43121)”: the “lysine labeling ratio R10:1” value is 5.15.

As for “ROBO1 (lysine site: K490) (UniProt Q9Y6N7)”, the “lysine labeling ratio R10:1” value is 2.81.

As to “SRP14 (lysine site: K55) (UniProt P37108)”, the “lysine labeling ratio R10:1” value is 1.02 (active).

Turning to “EIF2S1 (lysine site: K190) (UniProt P05198)”, the “lysine labeling ratio R10:1” value is 2.9.

Regarding “SEMA3C (lysine site: K158) (UniProt Q99985)”, the “lysine labeling ratio R10:1” value was 5.63.

“ROBO1 (lysine site: K282) (UniProt Q9Y6N7)”: the “lysine labeling ratio R10:1” value is 2.01.

For the target “GAS1 (lysine site: K137) (UniProt P54826)”, the “lysine labeling ratio R10:1” value was 3.54.

“GPC1 (lysine site: K338) (UniProt P35052)”: the “lysine labeling ratio R10:1” value is 7.36.

As for UniProt Q8WXI7 (lysine site: K14239), the “lysine labeling ratio R10:1” value is 4.55.

Regarding UniProt Q99623 (lysine site: K218), the “lysine labeling ratio R10:1” value is 2.79.

As to UniProt P08727 (lysine site: K118), the “lysine labeling ratio R10:1” value is 3.16.

With “LRPAP1 (lysine site: K182) (UniProt P30533)”, the “lysine labeling ratio R10:1” value is 0.73 (active).

On to UniProt P22413 (lysine site: K448), for which the “lysine labeling ratio R10:1” value was 0.527 (active).

“PA2G4 (lysine site: K22) (UniProt Q9UQ80)”: the “lysine labeling ratio R10:1” value was 0.568 (active).

As for “C3 (lysine site: K1546) (UniProt P01024)”, the “lysine labeling ratio R10:1” value was 4.18.

For the target “CD9 (lysine site: K133) (UniProt P21926)”, the “lysine labeling ratio R10:1” value is 5.95.

In the case of “DYNC1H1 (lysine site: K4171) (UniProt Q14204)”, the “lysine labeling ratio R10:1” value is 2.12.

Regarding UniProt P14618 (lysine site: K270), the “lysine labeling ratio R10:1” value is 1.75 (active).

For “ATRN (lysine site: K1133) (UniProt O75882)”, the “lysine labeling ratio R10:1” value is 1.81 (active).

As for UniProt Q99623 (lysine site: K262), the “lysine labeling ratio R10:1” value was 3.03.

As to UniProt P05787 (lysine site: K325), the “lysine labeling ratio R10:1” value was 12.1.

Take “RPL34 (lysine site: K85) (UniProt P49207)”: the “lysine labeling ratio R10:1” value is 1.67 (active).

Consider “VAPA (lysine site: K205) (UniProt Q9P0L0)”, for which the “lysine labeling ratio R10:1” value was 7.76.

As for “CNP (lysine site: K197) (UniProt P09543)”, the “lysine labeling ratio R10:1” value is 2.88.

Take “CTTN (lysine site: K87) (UniProt Q14247)”: the “lysine labeling ratio R10:1” value is 2.06.

In the case of UniProt P02768 (lysine site: K499), the “lysine labeling ratio R10:1” value was 7.98.

Consider UniProt Q15149 (lysine site: K1996), for which the “lysine labeling ratio R10:1” value was 3.69.

For the target “GALNT2 (lysine site: K363) (UniProt Q10471)”, the “lysine labeling ratio R10:1” value is 3.95.

Regarding UniProt Q15149 (lysine site: K2025), the “lysine labeling ratio R10:1” value was 4.19.

In the case of UniProt P62249 (lysine site: K131), the “lysine labeling ratio R10:1” value was 2.97.

UniProt Q15149 (lysine site: K1774): the “lysine labeling ratio R10:1” value is 8.57.

Regarding “GPC1 (lysine site: K277) (UniProt P35052)”, the “lysine labeling ratio R10:1” value was 2.26.

UniProt Q9HAB3 (lysine site: K437): the “lysine labeling ratio R10:1” value is 2.11.

“NRP1 (lysine site: K536) (UniProt O14786)”: the “lysine labeling ratio R10:1” value was 5.72.

Turning to “CHST14 (lysine site: K226) (UniProt Q8NCH0)”, the “lysine labeling ratio R10:1” value is 1.36 (active).

“FLNB (lysine site: K1372) (UniProt O75369)”: the “lysine labeling ratio R10:1” value is 2.69.

As to UniProt P0C0S5 (lysine site: K16), the “lysine labeling ratio R10:1” value was 1.12 (active).

Turning to “MSN (lysine site: K151) (UniProt P26038)”, the “lysine labeling ratio R10:1” value is 2.26.

Values taken from the supplement of paper PMC11001985.
